TIM10 inh = inhibits growth of TIM10 yeast strain; S. cerevisiae TIM10 strain growth, BacTiter-Glo luminescence, 24 h; inhibition, % at 10 µM; 330,000 compounds, 1.4% hits; AID 463195;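 active means inhibition of 40% or more at the single tested concentration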;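 further: wild-type TIM10 isogenic control strain grown at permissive 25 °C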
PfHsp90 yeast 2 = inhibits growth of yeast expressing Plasmodium falciparum Hsp90. S. cerevisiae expressing PfHsp90, BacTiter-Glo ATP, 48 h; yeast lacking PDR1 and PDR3 efflux regulators. inhibition, % at 9.4 µM. 310,000 compounds, 0.32% hits. AID 504621;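 active means every replicate shows inhibition above about 80%, whatever the replicate mean, limit read from the data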
tim10-1 inh = growth inhibitors of tim10-1 mutant yeast; 330,000 compounds, 2.2% hits; inhibition, % at 20 µM; S. cerevisiae tim10-1 ts strain growth, BacTiter-Glo, 24 h;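 active means inhibition of at least 40%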;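 further: mutant grown at 25 °C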
tim23-1 inh = growth inhibitors of tim23-1 mutant yeast | S. cerevisiae tim23-1 growth, BacTiter-Glo luminescence, 24 h | inhibition, % at 20 µM | 330,000 compounds, 1.3% hits | AID 463212;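 active means growth inhibition of the mutant yeast at or above 50%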;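 further: temperature-sensitive mutant grown at 25 °C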
NLRP3 yeast inh = blocks the NALP3 inflammasome reconstituted in yeast; 330,000 compounds, 0.39% hits; Yeast reconstituted NLRP3/ASC/caspase-1, beta-gal luminescence, 24 h; inhibition, % at 10 µM;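 active means inhibition of 50% or more; inactive means inhibition below 50%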
tim10-1 conf = tim10-1 yeast growth inhibition, confirmed | shares compounds with tim10-1 inh | S. cerevisiae tim10-1 ts strain growth, BacTiter-Glo, 24 h | inhibition, % at 20 µM | 7,400 compounds, 56% hits | AID 463213;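 active means inhibition of yeast growth at or above a set limit in either of two repeat tests at 20 µM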;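 further: tim10-1 mutant grown at permissive 25 °C to find synthetic lethal compounds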
TIM10 conf = TIM10 yeast growth inhibition, confirmed. shares compounds with TIM10 inh. S. cerevisiae tim10 strain growth, BacTiter-Glo luminescence, 24 h. inhibition, % at 10 µM. 4,600 compounds, 63% hits. AID 463215;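 active means inhibition of yeast growth at or above a set limit in either of two replicates at 10 µM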; further: this counterscreen used the strain with wild-type TIM10
tim23-1 conf = tim23-1 yeast growth inhibition, confirmed. 4,400 compounds, 83% hits. S. cerevisiae tim23-1 growth, BacTiter-Glo luminescence, 24 h. AID 463218. shares compounds with tim23-1 inh. inhibition, % at 20 µM;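 active means inhibition above about 39% in either of two replicate wells at 20 µM, limit read from the data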;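 further: temperature-sensitive tim23-1 mutant grown at 25 °C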
A number is an active result. In the library only some 3.7% were active in any assay of this set; here they are far more common.

How did COc1ccc(C(=O)O/N=C(\N)c2ccc(OC)c(OC)c2)cc1 do in these assays?
TIM10 inh: 49.3; PfHsp90 yeast 2: inactive; tim10-1 inh: 72.8; tim23-1 inh: 53.5; NLRP3 yeast inh: inactive; tim10-1 conf: 78.0; TIM10 conf: 40.4; tim23-1 conf: 64.5

What do the screens show for `O=C(O)C1OCC2(CO1)COC(C(=O)O)OC2` (stereo not drawn)?
PfHsp90 yeast 2: inactive

Results for COc1ccccc1N/C(=N/S(=O)(=O)c1ccc(C)cc1)c1ccccc1 ?
TIM10 inh: inactive; PfHsp90 yeast 2: inactive; tim10-1 inh: inactive; tim23-1 inh: inactive; NLRP3 yeast inh: inactive

How did CCc1nc(C)cn1S(=O)(=O)c1cc(C)c(OC)cc1C do in these assays?
TIM10 inh: inactive; PfHsp90 yeast 2: inactive; tim10-1 inh: inactive; tim23-1 inh: inactive; NLRP3 yeast inh: inactive

What do the screens show for `Cn1c(N)c(C(=O)COC(=O)c2cncc(Br)c2)c(=O)n(C)c1=O`?
TIM10 inh: inactive; PfHsp90 yeast 2: inactive; tim10-1 inh: inactive; tim23-1 inh: inactive; NLRP3 yeast inh: inactive

What do the screens show for `Cc1ccccc1C(=O)Oc1ccc2ccc(O)cc2c1`?
TIM10 inh: inactive; PfHsp90 yeast 2: inactive; tim10-1 inh: 49; tim23-1 inh: 51; NLRP3 yeast inh: inactive; tim10-1 conf: 46; tim23-1 conf: 49

What do the screens show for `O=C1C(Cl)=C(NCc2cccnc2)C(=O)c2ccccc21`?
TIM10 inh: inactive; PfHsp90 yeast 2: inactive; tim10-1 inh: 45; tim23-1 inh: 69; NLRP3 yeast inh: inactive; tim10-1 conf: inactive; tim23-1 conf: 64

What do the screens show for `Cc1nn(C)c(C(=O)Sc2cccc(Cl)c2)c1[N+](=O)[O-]`?
TIM10 inh: inactive; PfHsp90 yeast 2: inactive; tim10-1 inh: 46.5; tim23-1 inh: 61.3; NLRP3 yeast inh: inactive; tim10-1 conf: 65.1; tim23-1 conf: 83.8

What do the screens show for `FC(F)(F)c1nnc2ccc(N3CCCCCC3)nn12`?
TIM10 inh: inactive; PfHsp90 yeast 2: inactive; tim10-1 inh: 41; tim23-1 inh: 50; NLRP3 yeast inh: inactive; tim10-1 conf: inactive; tim23-1 conf: inactive

Results for O=C(NC1CCCCC1)C(c1cccnc1)N(C(=O)CCl)c1ccc(F)cc1 (stereo not drawn) ?
PfHsp90 yeast 2: inactive

Results for Cc1cccc(C(=O)NC(C(=O)Nc2ccc(S(=O)(=O)Nc3nccs3)cc2)C(C)C)c1 (stereo not drawn) ?
PfHsp90 yeast 2: inactive

What do the screens show for `COc1cc(OC)cc(C(=O)O/N=C(\N)c2cccc(C)c2)c1`?
TIM10 inh: 79; PfHsp90 yeast 2: inactive; tim10-1 inh: 53; tim23-1 inh: 86; NLRP3 yeast inh: inactive; tim10-1 conf: 40; TIM10 conf: 85; tim23-1 conf: 83

What do the screens show for `Cn1c(=O)c2c(nc(SCCN3CCOCC3)n2Cc2ccccc2Cl)n(C)c1=O`?
TIM10 inh: inactive; PfHsp90 yeast 2: inactive; tim10-1 inh: inactive; tim23-1 inh: inactive; NLRP3 yeast inh: inactive

How did COCCN(C(=O)C1=COCCO1)c1c(N)n(Cc2ccccc2)c(=O)[nH]c1=O do in these assays?
TIM10 inh: inactive; PfHsp90 yeast 2: inactive; tim10-1 inh: inactive; tim23-1 inh: inactive; NLRP3 yeast inh: inactive

What do the screens show for `CN(N)c1nc(-c2ccccc2)cc(-c2ccccc2)n1`?
TIM10 inh: 49.5; PfHsp90 yeast 2: inactive; tim10-1 inh: 44.3; tim23-1 inh: 56.2; NLRP3 yeast inh: inactive; tim10-1 conf: 39.3; TIM10 conf: 43.2; tim23-1 conf: 54.3

How did O=C(Nc1cc(-c2nc3ncccc3o2)ccc1Cl)c1cccs1 do in these assays?
TIM10 inh: inactive; PfHsp90 yeast 2: inactive; tim10-1 inh: inactive; tim23-1 inh: inactive; NLRP3 yeast inh: inactive

Results for C=CCc1cccc2cc(C(=O)NCc3ccc(C(=O)OCC)o3)c(=O)oc12 ?
TIM10 inh: inactive; PfHsp90 yeast 2: inactive; tim10-1 inh: inactive; tim23-1 inh: inactive; NLRP3 yeast inh: inactive

Results for Oc1ccc2ccccc2c1CNc1ccc(Br)cn1 ?
TIM10 inh: inactive; PfHsp90 yeast 2: inactive; tim10-1 inh: 46; tim23-1 inh: 61; NLRP3 yeast inh: inactive; tim10-1 conf: 63; tim23-1 conf: 68

What do the screens show for `O=C(NC(=S)N1CCN(Cc2ccc3c(c2)OCO3)CC1)c1cccc(Br)c1`?
TIM10 inh: 55.9; PfHsp90 yeast 2: inactive; tim10-1 inh: 51.4; tim23-1 inh: 53.6; NLRP3 yeast inh: inactive; tim10-1 conf: 34.8; TIM10 conf: inactive; tim23-1 conf: 47.5

What do the screens show for `CCOc1ccc(-c2nnc(N3CCOCC3)c3ccccc23)cc1`?
TIM10 inh: inactive; PfHsp90 yeast 2: inactive; tim10-1 inh: inactive; tim23-1 inh: inactive; NLRP3 yeast inh: inactive

How did CCC(C)[C@H](N)C(=O)NC[C@H]1CC[C@H](C(=O)N[C@@H](Cc2ccccc2)C(=O)O)CC1 (stereo partly drawn) do in these assays?
TIM10 inh: inactive; PfHsp90 yeast 2: inactive; tim10-1 inh: inactive; tim23-1 inh: inactive; NLRP3 yeast inh: inactive

What do the screens show for `COC1(C)CC2C(CC1OC(=O)c1cc([N+](=O)[O-])cc([N+](=O)[O-])c1)C2(C)C` (stereo not drawn)?
TIM10 inh: 63; PfHsp90 yeast 2: inactive; tim10-1 inh: 60; tim23-1 inh: 65; NLRP3 yeast inh: inactive; tim10-1 conf: 61; TIM10 conf: 62; tim23-1 conf: 68

How did CC(C)(C)OC(=O)N1CSC[C@H]1C(=O)NC[C@H](CC(=O)O)c1ccc(Cl)cc1 do in these assays?
TIM10 inh: inactive; PfHsp90 yeast 2: inactive; tim10-1 inh: inactive; tim23-1 inh: inactive; NLRP3 yeast inh: inactive

What do the screens show for `COc1cc(Cl)ccc1OCc1cc(C(=O)N2CCCC(OC)C2)no1` (stereo not drawn)?
TIM10 inh: inactive; PfHsp90 yeast 2: inactive; tim10-1 inh: inactive; tim23-1 inh: inactive; NLRP3 yeast inh: inactive

What do the screens show for `O=C(CCc1nc2ccccc2c(=O)[nH]1)N1CCN(S(=O)(=O)c2ccc(F)cc2)CC1`?
TIM10 inh: inactive; PfHsp90 yeast 2: inactive; tim10-1 inh: inactive; tim23-1 inh: inactive; NLRP3 yeast inh: inactive

How did COCCNC(=O)/C(C#N)=C/c1c(F)cccc1Cl do in these assays?
TIM10 inh: 66; PfHsp90 yeast 2: inactive; tim10-1 inh: 63; tim23-1 inh: 82; NLRP3 yeast inh: inactive; tim10-1 conf: 56; TIM10 conf: 63; tim23-1 conf: 77

Results for Cc1ccc(N/N=C(\Cc2nc3ccccc3[nH]2)c2ccccc2)cc1 ?
PfHsp90 yeast 2: inactive

Results for Nc1c(Cl)cc2c(c1Oc1ccccc1)C(=O)c1ccccc1C2=O ?
TIM10 inh: 54; PfHsp90 yeast 2: inactive; tim10-1 inh: 52; tim23-1 inh: 66; NLRP3 yeast inh: inactive; tim10-1 conf: inactive; TIM10 conf: 48; tim23-1 conf: 67

Compound activity from PubChem BioAssay.
